Bioassay records from PubChem.
Compounds with a hit are over-represented: about 2% of the library has one in this group of screens.
KCNH2 3.1 block: qHTS for Inhibitors of KCHN2 3.1: Mutant qHTS. U2OS KCNH2 3.1, thallium flux FluxOr; active compounds read low. activity change, % (tested at about 1.8 µM). 340,000 tested, 0.95% active;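 active = maximum activity change below -70%; inconclusive = maximum activity change from -70% to -50%; inactive = maximum activity change above -50%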;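 also: thallium influx rate constant from kinetic fluorescence after stimulation buffer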
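Virally transduced U2OS (3.1 isoform, 4 h infection in dark at RT) → overnight 37 C → FluxOr + Red40 in HBSS/HEPES, 45 min → stimulation buffer, 2 min kinetic read → rate constant vs DMSO controls.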
Six1-Eya2 blk: qHTS Assay for Inhibitors of the Six1/Eya2 Interaction; activity change, % (test concentration not listed); AlphaScreen GST-Six1/His-Eya2 binding, biochemical; active compounds read low; 360,000 tested, 0.56% active
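GST-Six1 + His-Eya2 (5X stock: 250/500 nM); Tris pH 8.0, 300 mM NaCl, 0.05% BSA, 0.02% Tween 20; GSH donor/Ni acceptor beads; 1 h 37 °C dark; AlphaScreen readout.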
KCNH2 WT inh: qHTS for Inhibitors of KCHN2 3.1: Wildtype qHTS | Voltage-gated inwardly rectifying potassium channel KCNH2 (Homo sapiens), Q12809 | 340,000 tested, 0.37% active | U2OS, BacMam KCNH2, thallium flux FluxOr; active compounds read low | activity change, % at 1.84 µM;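 active = maximum activity change below -70%; inconclusive = maximum activity change between -70% and -50%; inactive = maximum activity change above -50%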
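U2OS cells transduced with wild-type KCNH2 virus are loaded with FluxOr dye for 45 min, and thallium flux is measured in kinetic reads before and after stimulation buffer. Rate constants are normalized to DMSO controls.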
KDM4E inh: qHTS Assay for Inhibitors of Human Jumonji Domain Containing 2E (JMJD2E); Lysine-specific demethylase 4E (Homo sapiens), B2RXH2; JMJD2E catalytic domain, FDH-coupled NADH fluorescence (FDH is formaldehyde dehydrogenase); Potency, µM (doses to about 57.1 µM), actives largely listed as inhibitors; 230,000 tested, 1.6% active; active = well fitted inhibition curve with a large enough effect, not every such curve was filed as active; inconclusive = small, poorly fitted or top-dose-only effect, or another doubt; inactive = no such curve, though single readings can be large or run the other way; also: nearly all actives have a fitted effect of over 50% in size
Target sequence (B2RXH2 1-337 limits assumed): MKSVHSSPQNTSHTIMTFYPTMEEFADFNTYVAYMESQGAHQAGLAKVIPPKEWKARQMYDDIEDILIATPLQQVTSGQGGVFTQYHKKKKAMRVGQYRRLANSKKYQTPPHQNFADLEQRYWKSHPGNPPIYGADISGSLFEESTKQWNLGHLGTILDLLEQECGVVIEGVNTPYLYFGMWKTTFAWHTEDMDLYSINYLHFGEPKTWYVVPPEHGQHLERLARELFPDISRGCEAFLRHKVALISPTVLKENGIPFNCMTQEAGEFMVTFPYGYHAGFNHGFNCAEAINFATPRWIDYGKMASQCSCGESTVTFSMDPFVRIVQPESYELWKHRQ
CtBP-E1A inh: qHTS Assay for Inhibitors of the CtBP/E1A Interaction. AlphaScreen GST-E1A/His-CtBP binding, 1536-well; active compounds read low. activity change, % (concentration not given with the values). 340,000 tested, 0.49% active. CtBP / adenovirus E1A interaction (AlphaScreen)
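In 5 uL wells, 23 nL compound meets equimolar GST-E1A and His-CtBP (5X stock 125 nM each) for 2 h, 37 °C. Beads (5X, 50 ug/mL) then 1 h, 37 °C, dark.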
Each line names hits and unclear results; the compound was inactive in the other large screens. Rule as the data show it, unless noted: active = activity change below about -65%; inconclusive = mostly about -30% to -63%; inactive = weaker than that.

COc1ccc(-c2nc(-c3ccc(O)cc3O)cs2)cc1OC	none
CCC(C)CCN1C(Nc2ccccc2)=NC[C@@H]1Cc1ccccc1 (stereo partly specified)	none (no result: KDM4E inh)
Fc1cc(Br)ccc1Nc1nc2ccccc2n2nnnc12	KDM4E inh inconclusive
CCOC(=O)C1(Cc2cccc(OC)c2)CCN(Cc2ccc(OC)c(OC)c2)CC1	KCNH2 3.1 block -70.1
CCN(CC)c1ccc(/C=N/NC(=S)NC)c(O)c1	Six1-Eya2 blk -90, KDM4E inh inconclusive, CtBP-E1A inh inconclusive
O=S1(=O)c2ccccc2OC(COCc2ccccc2)CN1C1CC1 (stereo unspecified)	none (no result: KDM4E inh)
c1ccc(CSc2nnc(-c3ccco3)o2)cc1	none
Cc1ccc(/C=N/NC(=O)CN2CCN(S(=O)(=O)c3ccc(Br)cc3)CC2)s1	none
C[n+]1cccc2ccc3c(c21)OC(N)=C(C#N)C3c1ccccc1 (stereo unspecified)	KDM4E inh 16µM
O=C(Cn1ncc2c([nH]c3ccccc32)c1=O)NCC1CCN(Cc2ccc(F)cc2)CC1	KCNH2 3.1 block -97.6 (no result: KDM4E inh)
O=C(c1ccccc1O)N1CCOCC1	none
O=C(CSC(=S)N1CCCC1)N1CCN(S(=O)(=O)c2cccc([N+](=O)[O-])c2)CC1	none (no result: KDM4E inh)
N#C/C(=C\c1ccc(O)c(O)c1)C(=O)N1CCCC1	KDM4E inh 14µM
CCN(CCCC(=O)c1ccc(F)cc1)CCc1ccccc1	KCNH2 3.1 block -90.1, KCNH2 WT inh inconclusive (no result: KDM4E inh)
Cc1ccc(C)c(S(=O)(=O)N2CCN(C(=O)Cc3c(F)cccc3Cl)CC2)c1	KCNH2 3.1 block -78 (no result: KDM4E inh)
O=C(CSc1nc2cc(Cl)ccc2c(=O)n1Cc1ccco1)Nc1ccc(S(=O)(=O)N2CCOCC2)cc1	KCNH2 3.1 block -75
O=c1c2ccccc2sn1-c1cccc(Cl)c1	none (no result: KDM4E inh)
Cc1cc(C)nc(SC2CC(=O)N(c3ccc(C)c(C)c3)C2=O)n1 (stereo unspecified)	none (no result: KDM4E inh, CtBP-E1A inh)
CCCCCCCCCCOC(=O)Cn1c(COc2ccccc2C)[n+](C)c2ccccc21	KCNH2 3.1 block -81, KCNH2 WT inh inconclusive (no result: KDM4E inh)
CN1CCc2c(sc3c2C(=O)NC(c2ccccn2)N3)C1 (stereo unspecified)	Six1-Eya2 blk -67, KDM4E inh inconclusive, CtBP-E1A inh inconclusive
O=C(/C=C/c1cccc([N+](=O)[O-])c1)Nn1c(-c2ccccc2F)nc2ccccc2c1=O	none
Cc1ccc(S(=O)(=O)NCCc2nnc3ccc(SCC(=O)Nc4nc5ccccc5s4)nn23)cc1	none (no result: KCNH2 3.1 block, Six1-Eya2 blk, KCNH2 WT inh, CtBP-E1A inh)
COc1cc(N/N=C(\C)c2ccc(O)c(C)c2)nc(-c2ccccc2)n1	KDM4E inh 31.6µM
Oc1c(Cl)cc(Cl)cc1/C=N/Nc1ncc(Br)cn1	none
COc1ccc(/C=N/NC(=O)c2ccccc2)cc1CN1CCN(c2ccc(F)cc2)CC1	KCNH2 3.1 block -107, KCNH2 WT inh -108
COc1ccc(NC(=O)c2cccc(S(=O)(=O)N3CCN(C)CC3)c2)c(OC)c1	none (no result: KDM4E inh)
O=C(CN1CCN(c2ncc(C(F)(F)F)cc2Cl)CC1)NC(=O)NCc1ccccc1	KCNH2 3.1 block inconclusive
Cc1nnc(NC(=O)c2ccc3c(c2)NC(=O)CS3)s1	none (no result: KDM4E inh, CtBP-E1A inh)
CC(C)(C)n1ncc2c(=O)n(CC(=O)c3ccc(Cl)cc3)cnc21	none
CCn1c(=O)c(C(=O)NCc2ccccc2OC)c(O)c2ccccc21	none (no result: KDM4E inh)
CC(=O)c1nnn(-c2nc(N3CCCC3)nc(N(c3ccccc3)c3ccccc3)n2)c1C	none
Cc1nonc1C(=O)N/N=C/c1ccc(O)cc1O	Six1-Eya2 blk -90.0 (no result: CtBP-E1A inh)
CCn1c2c(c(=N)c3c1CCC3)CCC2	KCNH2 3.1 block -88.4
COc1cc(NC(=O)c2cccs2)c(OC)cc1NC(=O)CCC(=O)Nc1cccc2ncccc12	Six1-Eya2 blk -82, CtBP-E1A inh -87
Cc1cc(C)c2c(=O)n(CC(=O)Nc3ccc(Cl)cc3)sc2n1	KDM4E inh 28µM
CC(C)c1ccc(NC(=O)CSc2n[nH]c(=O)n2Cc2ccco2)cc1	KCNH2 3.1 block -88 (no result: CtBP-E1A inh)
C[C@H](NC(=O)c1ccco1)C(=O)Nc1nnc(SCc2ccccc2)s1	none (no result: KDM4E inh)
COc1cccc(/C=N/n2c(-c3n[nH]c4c3CCC4)n[nH]c2=S)c1O	Six1-Eya2 blk inconclusive, KDM4E inh 32µM, CtBP-E1A inh inconclusive
Nc1nnnn1/N=C/c1cc(Br)ccc1O	Six1-Eya2 blk -92, CtBP-E1A inh -94 (no result: KDM4E inh)
N#C/C(=C\c1ccc(O)c(O)c1)S(=O)(=O)c1ccccc1	KDM4E inh 25µM
Cc1cc(C)c(C#N)c(SCC(=O)NC(C)(C)C)n1	KCNH2 3.1 block -84.1
COc1cccc(CC2(CO)CCCN(Cc3[nH]c4ccc(C)cc4c3C)C2)c1 (stereo unspecified)	KCNH2 3.1 block -99.2, KCNH2 WT inh -88.9, CtBP-E1A inh inconclusive
C=CCOc1ccc(C2=NOC(C(=O)Nc3ccc4c(c3)OCCO4)C2)cc1OC (stereo unspecified)	KCNH2 WT inh -189.4 (no result: KDM4E inh)
NC(=O)CSc1nc2cc3c(cc2c(=O)n1CCCC(=O)NCc1ccc2c(c1)OCO2)OCO3	none
CN(C)C1=NC[C@H](Cc2ccccc2)N1CCCC1CCCCC1	KCNH2 3.1 block inconclusive (no result: KDM4E inh)
Cc1cc2nc3s/c(=C/c4ccc(-c5ccccc5C(=O)O)o4)c(=O)n3c2cc1C	Six1-Eya2 blk inconclusive (no result: KDM4E inh, CtBP-E1A inh)
N#C/C(=C\c1c[nH]c2ccccc12)C(=O)NC1CC1	none (no result: KDM4E inh)
CCc1ccc(-c2nc(CN3CCC(C(=O)NCCN(CC)c4ccccc4)CC3)c(C)o2)cc1	KCNH2 3.1 block -112
CCCCNc1nc(=S)[nH]c2cc(OC)c(OC)cc12	Six1-Eya2 blk -91, CtBP-E1A inh -93
Cc1ccc2nc(-c3cccnc3)oc2c1	KCNH2 3.1 block -180, KCNH2 WT inh -221, KDM4E inh inconclusive
O=C(Cc1ccccc1)NNc1ccc2ccccc2c1	KDM4E inh 25µM (no result: CtBP-E1A inh)
O=C(OCCCN1CCOCC1)c1ccc(O)c(O)c1	KDM4E inh 15.8µM
Cc1ccc(-c2nn(C)c(=O)c3ccccc23)cc1CNS(C)(=O)=O	none
Cc1ccc(S(=O)(=O)N2CCN(CC(=O)N/N=C/c3ccc(C)o3)CC2)cc1	none
CN1CCN(CCCOc2ccc(-c3ccccc3)cc2)CC1	KCNH2 3.1 block -90 (no result: KDM4E inh)
CSc1ccc(CN2CCC(n3nccc3NC(=O)CCCc3ccccc3)CC2)cc1	KCNH2 3.1 block -114, KCNH2 WT inh -112 (no result: KDM4E inh)
O=C1OCCN1CCNCc1cn(-c2ccc(F)cc2)nc1-c1ccccc1Cl	KCNH2 WT inh -150
COCCNc1nc2ccccc2nc1NS(=O)(=O)c1ccc(C)cc1C	KDM4E inh inconclusive
OCCC1CN(Cc2c(O)ccc3ccccc23)CCN1CCc1ccccc1 (stereo unspecified)	KDM4E inh inconclusive
O=C(CN(Cc1ccccc1)S(=O)(=O)c1ccccc1)N/N=C/c1ccccc1C(=O)O	none
